Results from PMC4552634, “A New Set of Chemical Starting Points with Plasmodium falciparum Transmission-Blocking Potential for Antimalarial Drug Discovery” (PLoS ONE, 2015).
The whole screen tested about 13,000 compounds, of which about 3,200 (25%) showed an effect of 50% or more. Some of the results follow.

System: P. falciparum stage V gametocytes
Set-up: BacTiter-Glo ATP luminescence viability of purified stage V gametocytes in 384-well plates, per cent inhibition versus DMSO
Settings: 48 h, 5 µM; inhibitor

SMILES | % Inhibition [%]
CCc1c(C(=O)NC2CCC(N3CCC(c4ccccc4OC)CC3)CC2)[nH]c2ccc(Br)cc12 (stereo not shown) [TCMDC-133499] | -52.27
CCOc1ccccc1C=CC(=O)Nc1ccc2nc(N3CCN(C)CC3)cc(C)c2c1 [TCMDC-123801] | -1.147
COc1cc2nc(NCCc3ccccc3)nc(NCCCc3ccccc3)c2cc1OC [TCMDC-135301] | 108
CCCc1cc(C(C)=O)ccc1OCCCON1C(N)=NC(N)=NC1(C)C [TCMDC-131336] | -2.455
Clc1ccc(Nc2nc3ccc(Cl)cc3nc2Nc2ccc(Cl)cc2)cc1 [TCMDC-137772] | 143.7
COc1cc(C)nc2ccc(NC(=O)Nc3ccccc3[N+](=O)[O-])cc12 [TCMDC-139396] | 3.442
N#Cc1ccc(N(CCCO)Cc2ccccc2C(F)(F)F)cc1C(F)(F)F [TCMDC-134689] | 3.655
CCCCCc1cnc2nc(N)nc(N)c2c1 [TCMDC-137922] | -4.326
O=C(Cc1cnc[nH]1)Nc1cccc(-c2cccc(-c3nc4ccccc4[nH]3)c2)c1 [TCMDC-136940] | -12.56
CCN(CC)CCN(Cc1ccc(-c2ccc(Br)cc2)cc1)C(=O)Cn1c(CCc2cccc(F)c2F)nc(=O)c2ccccc21 [TCMDC-141305] | 51.66
Cc1[nH]c2ccc(-c3ccccc3)cc2c(=O)c1Br [TCMDC-135426] | 61.46
CC(C)N1CCC(Oc2ccc(CN3CCN(C(c4ccccc4)c4ccc(Cl)cc4)CC3)cc2)CC1 (stereo not shown) [TCMDC-132411] | 68.21
N#CCSc1nnc(-c2ccccc2)c2ccccc12 [TCMDC-123867] | 67.4
CCCOc1cccc(C(=O)N[C@@H](Cc2ccccc2)[C@H](O)CNCc2cccc(OC)c2)c1 [TCMDC-136707] | 12.44
C[C@H](NC(=O)c1c(CN2CCC(N3CCCCC3=O)CC2)c(-c2cccs2)nc2ccccc12)C1CCCCC1 [TCMDC-141620] | -63.06
COCCNC(=O)C(CNC(=O)c1ccc2c(c1)OCO2)NC(=O)c1ccc(-c2ccccc2)cc1 (stereo not shown) [TCMDC-140308] | -7.15
CCC1(CC)N=C(N)N=C(N)C1c1ccc(Cl)c(Cl)c1 (stereo not drawn) [TCMDC-137597] | 8.83
CC[C@H](C)CNC(=O)c1cncc(-c2ccc(CNC3CCCC3)cc2)c1 [TCMDC-134232] | 8.826
Cc1[nH]c(C)c(Cc2ccc(Oc3ccc(OC(F)(F)F)cc3)cc2)c(=O)c1Br [TCMDC-134530] | -23.78
COc1cc2nccc(Nc3cc(C)cc(O)c3)c2cc1OC.Cl [TCMDC-138196] | -1.594
Cc1ccc(NC(=O)c2cn(-c3ccccc3)nc2-c2ccc(F)cc2)cc1[N+](=O)[O-] [TCMDC-125590] | -12.22
CC(C)c1cccc(OCC2CCN(c3ncc(C(=O)NC4CC4)cc3Cl)CC2)c1 [TCMDC-134260] | -10.41
COc1ccc(Nc2ncc(Cl)c(Nc3cccnc3C(N)=O)n2)cc1N1CCN(C)CC1 [TCMDC-134163] | 97.54

SMILES | % Inhibition [%]
O=C(/C=C/c1ccc(Cl)c(Cl)c1)N1CCC(CN2CCC(Cc3cc4ccccc4[nH]3)CC2)CC1 [TCMDC-140231] | 13.2
COc1ccc2c(c1)ncn2-c1cc(OCc2ccncc2Br)c(C(N)=O)s1 [TCMDC-138876] | 39.96
C=C[C@H]1CN(CCCCCCC)CC[C@H]1CCNc1ccnc2ccc(OC)cc12 [TCMDC-139204] | 104.6
CC(=O)Nc1cccc(Nc2nccc(-c3c(-c4cccc(NC(=O)c5c(F)cccc5F)c4)nn4ncccc34)n2)c1 [TCMDC-135548] | -25.11
O=S(=O)(c1ccc(OCc2ccc(Cl)cc2)cc1)c1cc2c(cc1OCc1ccccc1)CCN(CC1CC1)CC2 [TCMDC-134410] | 0.8378
COc1ccc(-c2nc(NC(=O)CS(=O)(=O)c3ccccc3)sc2C)cc1 [TCMDC-123525] | 48.52
COc1cccc(-c2cc(-c3ccc(NC(=O)c4ccccc4)cc3)c3c(N)ncnc3n2)c1 [TCMDC-134855] | -19.07
CC1(C)N=C(N)N=C(N)N1c1cc(Cl)c(Cl)c(Cl)c1 [TCMDC-137508] | -8.001
N#Cc1cccc(NC(=O)Nc2ccc(CC(=O)N3CCc4cc(Cl)c(N5CCN(C/C=C/c6ccccc6)CC5)cc43)cc2)c1 [TCMDC-139476] | 12.28
C[C@H](Cc1ccc(OCCCCCCOc2ccccc2)cc1)NC[C@H](O)c1cccc(Cl)c1 [TCMDC-131552] | 11.17
O=C(c1ccc(F)c(F)c1)N1CCOC(CCN2CCC(c3ccccc3)CC2)(c2ccc(Cl)c(Cl)c2)C1 (stereo not drawn) [TCMDC-135337] | -91.33
C=CCN1C(=O)C(=Cc2cc(Br)ccc2O)SC1=Nc1ccccc1 [TCMDC-124119] | 53.26
O=C(Nc1cccc(-c2cccc(-c3nc4ccccc4[nH]3)c2)c1)c1csnn1 [TCMDC-136898] | 1.573
CN(C)CCN(C)Cc1nc(-c2ccc3c(Nc4ccc(Oc5ccccc5)cc4)ccnc3c2)cs1 [TCMDC-138408] | 77.6
COc1ccc(-c2ccc(NC(=O)c3ccc(C#N)cc3)cc2)cc1CNC(C)C [TCMDC-132518] | 25.16
Cc1cc(NC(=O)CCN2CCN(c3cccc(Cl)c3Cl)CC2)ccc1N1CCN(C(C)C)CC1 [TCMDC-136695] | 39.36
O=C(Nc1cccc(CN2CCN(C(=O)c3ccccc3)CC2)c1)c1cccs1 [TCMDC-136325] | 14.84
CC(=O)N[C@H](C(=O)Nc1ccc(-c2ccc(-c3nc4cc(C(F)(F)F)ccc4[nH]3)s2)cc1)C(C)C [TCMDC-136852] | -48.64
O=C(Nc1cccc(-c2ccc(-c3nc4ccc(C(F)(F)F)cc4[nH]3)cc2)c1)c1csnn1 [TCMDC-136905] | 5.589
O=C(Nc1cccc(C(F)(F)F)c1)c1ccc(S(=O)(=O)NCC2CCN(CC3CCCCC3)CC2)cc1 [TCMDC-132776] | 87.8
Cc1ccc(Nc2nc(C)cc(NCc3ccc(-n4ccnc4)cc3)n2)cc1 [TCMDC-133454] | 13.72
COc1cc(Cc2cnc(N)nc2N)cc(OCCCCC2SC(=O)NC2=O)c1Br (stereo not drawn) [TCMDC-137240] | 11.21
COC(=O)[C@@H](NC(=O)[C@H](Cc1ccc(OC)c(OC)c1)Nc1ccc(C#N)c2ccccc12)c1ccc(O)cc1 [TCMDC-136637] | 53.18
